Measured values: the supplement of paper PMC12340641
Structures can show the parent of a compound that is named as a salt.

Experiments:
[1] = molecular target: IKZF1 (dCK*-IKZF1 fusion in HEK293FT) (UniProt Q13422); test: inhibition of IKZF1 HTRF signal (DMSO = 0%, pomalidomide 10 uM = 100%); higher = lower IKZF1 protein level; conditions: compound concentration: 5 uM, overnight (~20 h)
Method in brief: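 Percent inhibition of IKZF1 signal was calculated per plate with vehicle and a reference degrader as anchors. The anchors were 0% for vehicle and 100% for the degrader, applied to background-subtracted 665/620 nm time-resolved FRET ratios from a commercial HTRF total-IKZF1 kit. Signal came from HEK293FT cells stably expressing an IKZF1 fusion, treated overnight at 37 °C with 5 μM compound in single wells of 384-well plates.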

[2] = test system: HEK293FT dCK*-only; test: relative growth in counter assay (no AraC = 100%, AraC + DMSO = 0%); higher = more growth rescue independent of IKZF1; conditions: compound concentration: 5 uM; AraC concentration: 0.3 uM; overnight pretreatment + 4 days AraC
Method in brief: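 Nuclei were counted by imaging after Hoechst 33342 staining on day 5, in HEK293FT cells (300/well, 384-well) expressing only an engineered kinase construct. Compound at 5 μM went in 2 h after seeding, followed after overnight at 37 °C by a nucleoside suicide substrate at 0.3 μM plus medium for 4 days. Per plate, wells lacking suicide substrate defined 100% and those with substrate plus vehicle defined 0%.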

[3] = test system: HEK293FT dCK*-IKZF1; test: relative growth recovery (pomalidomide 10 uM = 100%, DMSO = 0%); higher = more growth rescue (IKZF1 fusion degradation); conditions: compound concentration: 5 uM; AraC concentration: 0.3 uM; overnight pretreatment + 4 days AraC
Method in brief: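 Means of duplicates from different days are given for growth recovery, normalised per plate against a reference degrader and vehicle. The reference degrader set the 100% level and vehicle the 0% level. HEK293FT cells stably expressing a deoxycytidine kinase–IKZF1 fusion (300/well, 384-well) received 5 μM compound 2 h after seeding and, after overnight at 37 °C, 0.3 μM of a nucleoside suicide substrate plus medium for 4 days. Nuclei stained with Hoechst 33342 were then counted by whole-well imaging on day 5.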

Sequence of IKZF1 (dCK*-IKZF1 fusion in HEK293FT) (Q13422 whole entry, looked up, the tested form may be a part): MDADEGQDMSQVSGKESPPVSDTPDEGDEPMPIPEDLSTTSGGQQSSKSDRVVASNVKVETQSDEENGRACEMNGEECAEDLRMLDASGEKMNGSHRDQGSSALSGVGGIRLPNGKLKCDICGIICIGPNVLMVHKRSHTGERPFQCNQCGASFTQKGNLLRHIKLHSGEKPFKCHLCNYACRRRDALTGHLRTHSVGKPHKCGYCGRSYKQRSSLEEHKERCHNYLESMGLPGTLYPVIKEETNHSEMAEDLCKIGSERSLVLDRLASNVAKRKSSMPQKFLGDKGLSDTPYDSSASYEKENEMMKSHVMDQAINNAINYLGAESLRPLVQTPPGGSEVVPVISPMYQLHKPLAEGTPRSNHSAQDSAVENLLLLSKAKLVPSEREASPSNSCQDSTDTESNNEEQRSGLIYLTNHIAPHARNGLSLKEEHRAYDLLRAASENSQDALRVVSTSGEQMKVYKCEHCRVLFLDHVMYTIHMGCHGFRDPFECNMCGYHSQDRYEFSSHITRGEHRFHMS

| SMILES | inhibition of IKZF1 HTRF signal [1] | relative growth in counter assay [2] | relative growth recovery [3] |
| --- | --- | --- | --- |
| OC(c1cc(C(F)(F)F)nc2c(C(F)(F)F)cccc12)C1CCCCN1 (stereo not given) [Mefloquine HCl] | -25.2% | -1.31% | -6.05% |
| FC(F)(F)c1ccccc1-c1cc(C(F)(F)F)c2[nH]c(C3=NOC4(CCCCC4)C3)nc2c1 | 28.1% | -7.93% | -3.06% |
| CCCCCCCCCCCCCCCC[N+](C)(C)C | 22.3% | -33.4% | -11.7% |
| Cc1nc(Nc2ncc(C(=O)Nc3c(C)cccc3Cl)s2)cc(N2CCN(CCO)CC2)n1 [Dasatinib] | -54.9% | -29% | -7.9% |
| Cn1c(=O)n(-c2ccc(C(C)(C)C#N)cc2)c2c3cc(-c4cnc5ccccc5c4)ccc3ncc21 [Dactolisib (BEZ235, NVP-BEZ235)] | 46.7% | -20.5% | -7.88% |
| O=C1CCC(N2C(=O)c3ccccc3C2=O)C(=O)N1 (stereo not given) [thalidomide] | -17.1% | 0.97% | 1.01% |
| CN(C)CC/C=C1\c2ccccc2CSc2ccccc21 [dosulepin] | -26.3% | -9.29% | -1.36% |
| CO[C@H]1CC(O[C@@H]2/C(C)=C/C[C@@H]3C[C@@H](C[C@]4(CC[C@H](C)[C@@H](C5CCCCC5)O4)O3)OC(=O)[C@@H]3C=C(C)/C(=N/O)[C@H]4OC/C(=C\C=C\[C@@H]2C)[C@]43O)O[C@@H](C)C1O (stereo not given in full) | -24.5% | 10.4% | -2.14% |
| Nc1nc(N)c2nc(-c3ccccc3)c(N)nc2n1 | 3.18% | -11% | -5.46% |
| CN1CCC(=C2c3ccccc3Sc3ccccc32)CC1 | -29.9% | -4.99% | -1.33% |
| CCN(CC)CCOc1ccc2c(c1)C(=O)c1cc(OCCN(CC)CC)ccc1-2 | -2.01% | -26.5% | -8.99% |
| COC(=O)C1=C(C)NC(C)=C([N+](=O)[O-])C1c1ccccc1C(F)(F)F (racemic) | -43.6% | -7.91% | -0.605% |
| COc1ccc(/C=C/C(=O)/C=C(O)/C=C/c2ccc(OC)c(OC)c2)cc1OC [Dimethylcurcumin, ASC-J9] | -40.7% | -25.6% | -5.62% |
| CC/C(=C(\c1ccc(O)cc1)c1ccc(OCCN(C)C(=O)COCCOCCOCCOc2cccc(C(=O)c3csc([C@@H]4CCCN4C(=O)[C@@H](NC(=O)[C@H](C)NC)C4CCCCC4)n3)c2)cc1)c1ccccc1 | 13.9% | -31.8% | -11.5% |
| CC(CCc1ccc(O)cc1)NCCc1ccc(O)c(O)c1 (stereo not given) [Dobutamine (hydrochloride)] | -39.6% | -8.05% | -1.22% |
| CC(=O)Oc1ccccc1C(=O)Nc1ncc([N+](=O)[O-])s1 [Nitazoxanide] | 18.8% | -4.25% | 1.91% |
| CCCCCCCC/C=C\CCCCCCCC(=O)NCCO [oleoylethanolamide] | -34.1% | 0.5% | 1.78% |
| Oc1ccc(Cl)c2cccnc12 | -32.6% | -6.2% | -1.79% |
| COC(=O)C1=C(C)NC(C)=C(C(=O)OC)C1c1ccccc1[N+](=O)[O-] | -23.7% | -4.16% | -3.38% |
| CO[C@H]1CC[C@H](N2C(=O)CNc3ncc(-c4ccc(C(C)(C)O)nc4)nc32)CC1 | -19.1% | -9.67% | -7.24% |

| SMILES | inhibition of IKZF1 HTRF signal [1] | relative growth in counter assay [2] | relative growth recovery [3] |
| --- | --- | --- | --- |
| NC(=O)N/N=C/c1ccc([N+](=O)[O-])o1 | -34.9% | -3.72% | -4.82% |
| CCC(=O)O[C@@H]1CC(=O)O[C@H](C)C/C=C/C=C/[C@H](O)[C@H](C)C[C@H](CC=O)[C@H](O[C@@H]2O[C@H](C)[C@@H](O[C@H]3C[C@@](C)(O)[C@@H](OC(=O)CC)[C@H](C)O3)[C@H](N(C)C)[C@H]2O)[C@H]1OC [Midecamycin] | -31.7% | -8.86% | -1.26% |
| COc1ccc(CCCOC(Cn2ccnc2)c2ccc(OC)cc2)cc1 (stereo not given) | -18.7% | -32.6% | -9.78% |
| Oc1c(I)cc(I)c(O)c1I [riodoxol] | -5.43% | 2.24% | -3.17% |
| COC(=O)Nc1nc2cc(C(=O)c3cccs3)ccc2[nH]1 [nocodazole] | -12% | -33% | -11.6% |
| CCN(CC)CCCC(C)Nc1nc(C)cc(Nc2ccc3nc(C)cc(N)c3c2)n1 (stereo not given) | -45.1% | -7.4% | 0.345% |
| CCCCCCC[N+](CC)(CC)CCCCc1ccc(Cl)cc1 [clofilium] | -21.8% | -3.59% | -1.53% |
| CCCCC1C(=O)N(c2ccccc2)N(c2ccc(O)cc2)C1=O (stereo not given) | -36.3% | -34.9% | -12.7% |
| CN(C)CCN1C(=O)c2cccc3cc(N)cc(c23)C1=O [Amonafide] | 27.6% | -32.4% | -11.7% |
| Clc1ccccc1C(c1ccccc1)(c1ccccc1)n1ccnc1 [Clotrimazole] | -53.5% | 11.9% | 1.77% |
| CCC(=O)N1CCN(c2ccc(-n3c(=O)ccc4cnc5ccc(-c6cnc7ccccc7c6)cc5c43)cc2C(F)(F)F)CC1 [Torin 1] | 35.7% | -27.5% | -10.5% |
| CCOC(=O)Nc1nc2ccccc2[nH]1 | -22.3% | 2.38% | -1.88% |
| CCc1ccc(OCc2ccccc2C(=O)Nc2ccc3nc(C)cc(N)c3c2)cc1 | 41.1% | -34.6% | -14.6% |
| CCC(=N\O)/C(C)=C/c1ccc(F)cc1 | 12.6% | -3.61% | -0.58% |
| Cc1cc([C@H](C(=O)N2C[C@H](O)C[C@H]2C(=O)N[C@@H](CC(=O)N2CCC(C#Cc3ccc(C(=O)N[C@H]4C(C)(C)[C@H](Oc5ccc(C#N)c(Cl)c5)C4(C)C)cc3)CC2)c2ccccc2)C(C)C)on1 | 9.95% | 5.85% | -0.74% |
| OCCCNc1cc(-c2ccnc(Nc3cccc(Cl)c3)n2)ccn1 | 14.5% | -34.4% | -12.8% |
| COc1ccc(CCN(C)CCc2ccc(OC)c(OC)c2)cc1OC | -8.39% | 5.51% | 1.83% |
| Nc1ncn([C@@H]2O[C@H](CO)[C@@H](O)[C@H]2O)c(=O)n1 | -45.6% | -13.2% | -5.21% |
| CCN(CC)CCCCC(NC(=O)c1ccc([N+](=O)[O-])cc1)c1ccccc1 (stereo not given) [nibentan] | -51.4% | 11.1% | 1.83% |
| Nc1ccc(S(=O)(=O)Nc2cnc3ccccc3n2)cc1 | -31.3% | -4.7% | -1.83% |
